According to PubChem BioAssay:
The source made the active and inactive calls.

Assays:
[1] = small molecules captured by biotinylated probe aFSTL3 – biochemical, small-molecule microarray, fluorescence 635/667, stem cell growth factor project, primary screen (AID 1064); conditions: higher = more signal;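 further: measures binding of the biotinylated anti-FSTL3 antibody to printed compounds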
[2] = binders from COS7 lysate, DM2A8 probe, primary screen, torsin A project, cell lysate, small-molecule microarray, fluorescence 635/667 (AID 1065); conditions: higher = more signal, COS7 lysate expressing mutant human TOR1A
[3] = small molecules captured by biotinylated probe aFGF2 – biochemical, small-molecule microarray, fluorescence 635/667, stem cell growth factor project, primary screen (AID 1067); conditions: higher = more signal;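 further: measures binding of biotinylated aFGF2 protein to printed compounds on slides; z-score merges feature fluorescence and signal-to-noise across triplicate slides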
[4] = small molecules captured by biotinylated probe aFGF10 – biochemical, small-molecule microarray, fluorescence 635/667, stem cell growth factor project, primary screen (AID 1071); conditions: higher = more signal;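 further: score merges 667 nm spot intensity and signal to noise from triplicate slides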
[5] = biological target: Neurogenic locus notch homolog protein 2 (Homo sapiens) (UniProt Q04721); test: small molecules binding Notch2 protein – biochemical, small-molecule microarray, 635 nm fluorescence, stem cell growth factors, primary screen (AID 1073); conditions: higher = more signal
Neurogenic locus notch homolog protein 2 (Homo sapiens), sequence (Q04721 whole entry, looked up, canonical isoform): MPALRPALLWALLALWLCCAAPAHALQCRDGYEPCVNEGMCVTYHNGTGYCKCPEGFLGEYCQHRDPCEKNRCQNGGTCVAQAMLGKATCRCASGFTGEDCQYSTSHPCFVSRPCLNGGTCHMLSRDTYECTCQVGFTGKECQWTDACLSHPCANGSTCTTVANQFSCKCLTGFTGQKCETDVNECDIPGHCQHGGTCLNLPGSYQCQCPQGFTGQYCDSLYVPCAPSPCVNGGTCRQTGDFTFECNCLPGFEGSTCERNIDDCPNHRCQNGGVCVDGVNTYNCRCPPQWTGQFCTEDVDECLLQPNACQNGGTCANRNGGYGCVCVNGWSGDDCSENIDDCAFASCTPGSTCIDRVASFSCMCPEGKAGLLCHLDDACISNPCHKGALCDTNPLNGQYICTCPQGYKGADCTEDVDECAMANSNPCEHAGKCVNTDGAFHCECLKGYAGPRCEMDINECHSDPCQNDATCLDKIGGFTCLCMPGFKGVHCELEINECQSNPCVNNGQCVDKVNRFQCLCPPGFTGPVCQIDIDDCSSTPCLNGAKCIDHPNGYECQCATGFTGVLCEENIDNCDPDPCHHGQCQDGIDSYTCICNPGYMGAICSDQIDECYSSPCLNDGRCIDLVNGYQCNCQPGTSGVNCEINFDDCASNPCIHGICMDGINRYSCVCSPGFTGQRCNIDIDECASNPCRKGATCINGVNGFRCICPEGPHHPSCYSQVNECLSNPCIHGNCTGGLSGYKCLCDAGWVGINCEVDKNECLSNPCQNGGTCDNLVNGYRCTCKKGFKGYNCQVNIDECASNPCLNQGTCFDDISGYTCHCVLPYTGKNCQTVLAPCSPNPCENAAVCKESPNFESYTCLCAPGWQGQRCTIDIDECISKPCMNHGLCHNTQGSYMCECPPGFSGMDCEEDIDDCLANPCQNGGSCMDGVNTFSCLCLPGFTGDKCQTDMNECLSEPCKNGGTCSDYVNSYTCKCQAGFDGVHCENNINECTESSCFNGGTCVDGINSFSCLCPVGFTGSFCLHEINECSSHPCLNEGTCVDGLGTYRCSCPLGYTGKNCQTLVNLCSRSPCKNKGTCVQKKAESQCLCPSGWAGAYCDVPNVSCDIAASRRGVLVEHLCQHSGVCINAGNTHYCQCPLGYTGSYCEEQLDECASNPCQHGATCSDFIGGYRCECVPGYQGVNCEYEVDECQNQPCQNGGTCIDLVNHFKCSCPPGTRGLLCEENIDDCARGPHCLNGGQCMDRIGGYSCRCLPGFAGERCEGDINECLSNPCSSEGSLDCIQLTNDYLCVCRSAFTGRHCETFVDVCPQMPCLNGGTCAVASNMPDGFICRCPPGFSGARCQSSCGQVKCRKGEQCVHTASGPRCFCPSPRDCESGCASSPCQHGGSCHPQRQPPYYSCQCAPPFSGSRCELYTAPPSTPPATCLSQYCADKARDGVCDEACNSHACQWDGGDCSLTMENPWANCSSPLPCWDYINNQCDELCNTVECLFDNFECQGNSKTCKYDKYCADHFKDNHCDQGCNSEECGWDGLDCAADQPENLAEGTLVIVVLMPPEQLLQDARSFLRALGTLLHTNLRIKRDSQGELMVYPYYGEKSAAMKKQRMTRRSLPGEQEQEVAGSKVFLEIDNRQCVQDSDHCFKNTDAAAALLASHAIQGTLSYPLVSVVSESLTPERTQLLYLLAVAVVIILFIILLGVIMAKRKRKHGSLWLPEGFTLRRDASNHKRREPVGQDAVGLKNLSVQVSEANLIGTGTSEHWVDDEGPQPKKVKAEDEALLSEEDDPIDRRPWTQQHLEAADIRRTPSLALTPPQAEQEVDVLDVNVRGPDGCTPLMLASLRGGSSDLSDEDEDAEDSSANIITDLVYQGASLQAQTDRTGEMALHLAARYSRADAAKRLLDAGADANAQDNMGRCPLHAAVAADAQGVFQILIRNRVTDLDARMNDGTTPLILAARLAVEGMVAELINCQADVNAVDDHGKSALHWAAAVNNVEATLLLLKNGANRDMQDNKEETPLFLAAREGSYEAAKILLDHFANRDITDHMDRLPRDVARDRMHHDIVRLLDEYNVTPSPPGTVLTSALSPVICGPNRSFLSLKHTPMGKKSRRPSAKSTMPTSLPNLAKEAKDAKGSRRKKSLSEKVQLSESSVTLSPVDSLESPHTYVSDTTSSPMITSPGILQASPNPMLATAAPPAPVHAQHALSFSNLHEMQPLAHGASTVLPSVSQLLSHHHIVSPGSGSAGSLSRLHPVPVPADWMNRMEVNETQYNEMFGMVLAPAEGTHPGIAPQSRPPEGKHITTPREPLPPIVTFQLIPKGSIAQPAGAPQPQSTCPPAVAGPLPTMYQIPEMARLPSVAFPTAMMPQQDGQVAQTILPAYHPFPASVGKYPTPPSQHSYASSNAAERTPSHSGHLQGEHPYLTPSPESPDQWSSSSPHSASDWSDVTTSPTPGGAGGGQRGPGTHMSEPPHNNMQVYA

[6] = biological target: Pro-neuregulin-1, membrane-bound isoform (Homo sapiens) (UniProt Q02297); test: small molecules binding neuregulin-1 protein – biochemical, small-molecule microarray, fluorescence 635/667, psychiatric disease protein project, primary screen (AID 1075); conditions: NRG1 binding, 635 nm fluorescence, higher = more signal;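 further: score combines 667 nm spot fluorescence with signal to noise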
[7] = test system: Neuregulin-1 EGF-like domain; test: small molecules binding NRG1 EGF domain – biochemical, small-molecule microarray, 635 nm fluorescence, primary screen (AID 1081); conditions: higher = more signal;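 further: binding of the protein to compounds printed on small-molecule microarray slides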
[8] = FRG1 expression reporter modulators in myotubes – cell-based, C2C12 myotubes, firefly/Renilla luciferase, luminescence, FRG1 inhibition for FSHD, primary screen (AID 1084); conditions: FRG1 promoter luciferase, higher = more signal, called active from +8 up or from −8 down
[9] = small molecules captured by biotinylated probe aFST – biochemical, small-molecule microarray, fluorescence 635/667, stem cell growth factor project, primary screen (AID 1086); conditions: higher = more signal;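 further: score merges 667 nm fluorescence with signal-to-noise of each printed compound spot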
[10] = binders of probe aHhip on microarray, primary screen, stem cell growth factor project, biochemical, small-molecule microarray, fluorescence 635/667 (AID 1087); conditions: higher = more signal;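 further: score merges spot fluorescence at 667nm with spot signal to noise ratio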
[11] = test system: PRMT1 (protein arginine N-methyltransferase 1); test: small molecules binding arginine methyltransferase PRMT1 – biochemical, small-molecule microarray, 635 nm fluorescence, primary screen (AID 1088); conditions: higher = more signal;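 further: binding of Prmt1 protein to compounds spotted on small-molecule microarray slides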
[12] = growth effects on S. cerevisiae YJM789 – YJM789 clinical isolate, OD600, 24 h, basal, primary screen (AID 1089); conditions: higher = more signal, called active from +8 up or from −8 down;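 further: growth of clinical yeast isolate S. cerevisiae YJM 789 seeded 1000 cells per well; test concentration not given here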
[13] = S. pombe growth modifiers, basal conditions – strain 972, OD600, 24 h, no modulator, primary screen (AID 1090);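 further: basal condition with compound alone and no growth modifier present; test concentration not given here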; conditions: S. pombe 972 growth, higher = more signal, called active from +8 up or from −8 down
[14] = budding yeast growth modifiers under rapamycin – strain BY4716, OD600, 96 h, primary screen (AID 1091); further: test concentration not given here; conditions: S. cerevisiae BY4716 + rapamycin, higher = more signal, called active from +8 up or from −8 down
[15] = biological target: Torsin-1A-interacting protein 2 (Homo sapiens) (UniProt Q8NFQ8); test: small molecules binding lysate-expressed LULL1 – cell lysate, human LULL1 lysate, 635/667 nm fluorescence, primary screen (AID 1092); conditions: small-molecule microarray, hLULL1 lysate binding, 635 nm fluorescence; higher = more signal;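 further: probe is lysate of COS7 cells overexpressing human LULL1; score merges per-feature 667 nm fluorescence with signal-to-noise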
[16] = optical density change of DRC41 E. coli – strain DRC41, OD650, 24 h, E. coli filamentation project, primary screen (AID 1093);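 further: MC1000 strain lacking acrAB efflux and sulA so SOS filamentation is blocked; test concentration not given here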; conditions: E. coli DRC41 growth, higher = more signal, called active from +8 up or from −8 down
[17] = probe aLefty2 binding to arrayed compounds – biochemical, biotinylated probe, 635/667 nm fluorescence, primary screen (AID 1094); conditions: small-molecule microarray, higher = more signal;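 further: score merges spot fluorescence near 667 nm with spot signal-to-noise ratio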
[18] = test system: Noggin (protein binding on small-molecule microarray); test: small molecules binding Noggin protein – biochemical, 635/667 nm fluorescence, primary screen (AID 1095); conditions: 635 nm fluorescence, higher = more signal;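 further: score merges 667 nm feature fluorescence with signal to noise over triplicate slides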
[19] = biological target: Neurogenic locus notch homolog protein 3 (Homo sapiens) (UniProt Q9UM47); test: small molecules binding NOTCH3 protein – biochemical, 635/667 nm fluorescence, primary screen (AID 1096); conditions: small-molecule microarray, 635 nm fluorescence, higher = more signal
Neurogenic locus notch homolog protein 3 (Homo sapiens), sequence (Q9UM47 whole entry, looked up): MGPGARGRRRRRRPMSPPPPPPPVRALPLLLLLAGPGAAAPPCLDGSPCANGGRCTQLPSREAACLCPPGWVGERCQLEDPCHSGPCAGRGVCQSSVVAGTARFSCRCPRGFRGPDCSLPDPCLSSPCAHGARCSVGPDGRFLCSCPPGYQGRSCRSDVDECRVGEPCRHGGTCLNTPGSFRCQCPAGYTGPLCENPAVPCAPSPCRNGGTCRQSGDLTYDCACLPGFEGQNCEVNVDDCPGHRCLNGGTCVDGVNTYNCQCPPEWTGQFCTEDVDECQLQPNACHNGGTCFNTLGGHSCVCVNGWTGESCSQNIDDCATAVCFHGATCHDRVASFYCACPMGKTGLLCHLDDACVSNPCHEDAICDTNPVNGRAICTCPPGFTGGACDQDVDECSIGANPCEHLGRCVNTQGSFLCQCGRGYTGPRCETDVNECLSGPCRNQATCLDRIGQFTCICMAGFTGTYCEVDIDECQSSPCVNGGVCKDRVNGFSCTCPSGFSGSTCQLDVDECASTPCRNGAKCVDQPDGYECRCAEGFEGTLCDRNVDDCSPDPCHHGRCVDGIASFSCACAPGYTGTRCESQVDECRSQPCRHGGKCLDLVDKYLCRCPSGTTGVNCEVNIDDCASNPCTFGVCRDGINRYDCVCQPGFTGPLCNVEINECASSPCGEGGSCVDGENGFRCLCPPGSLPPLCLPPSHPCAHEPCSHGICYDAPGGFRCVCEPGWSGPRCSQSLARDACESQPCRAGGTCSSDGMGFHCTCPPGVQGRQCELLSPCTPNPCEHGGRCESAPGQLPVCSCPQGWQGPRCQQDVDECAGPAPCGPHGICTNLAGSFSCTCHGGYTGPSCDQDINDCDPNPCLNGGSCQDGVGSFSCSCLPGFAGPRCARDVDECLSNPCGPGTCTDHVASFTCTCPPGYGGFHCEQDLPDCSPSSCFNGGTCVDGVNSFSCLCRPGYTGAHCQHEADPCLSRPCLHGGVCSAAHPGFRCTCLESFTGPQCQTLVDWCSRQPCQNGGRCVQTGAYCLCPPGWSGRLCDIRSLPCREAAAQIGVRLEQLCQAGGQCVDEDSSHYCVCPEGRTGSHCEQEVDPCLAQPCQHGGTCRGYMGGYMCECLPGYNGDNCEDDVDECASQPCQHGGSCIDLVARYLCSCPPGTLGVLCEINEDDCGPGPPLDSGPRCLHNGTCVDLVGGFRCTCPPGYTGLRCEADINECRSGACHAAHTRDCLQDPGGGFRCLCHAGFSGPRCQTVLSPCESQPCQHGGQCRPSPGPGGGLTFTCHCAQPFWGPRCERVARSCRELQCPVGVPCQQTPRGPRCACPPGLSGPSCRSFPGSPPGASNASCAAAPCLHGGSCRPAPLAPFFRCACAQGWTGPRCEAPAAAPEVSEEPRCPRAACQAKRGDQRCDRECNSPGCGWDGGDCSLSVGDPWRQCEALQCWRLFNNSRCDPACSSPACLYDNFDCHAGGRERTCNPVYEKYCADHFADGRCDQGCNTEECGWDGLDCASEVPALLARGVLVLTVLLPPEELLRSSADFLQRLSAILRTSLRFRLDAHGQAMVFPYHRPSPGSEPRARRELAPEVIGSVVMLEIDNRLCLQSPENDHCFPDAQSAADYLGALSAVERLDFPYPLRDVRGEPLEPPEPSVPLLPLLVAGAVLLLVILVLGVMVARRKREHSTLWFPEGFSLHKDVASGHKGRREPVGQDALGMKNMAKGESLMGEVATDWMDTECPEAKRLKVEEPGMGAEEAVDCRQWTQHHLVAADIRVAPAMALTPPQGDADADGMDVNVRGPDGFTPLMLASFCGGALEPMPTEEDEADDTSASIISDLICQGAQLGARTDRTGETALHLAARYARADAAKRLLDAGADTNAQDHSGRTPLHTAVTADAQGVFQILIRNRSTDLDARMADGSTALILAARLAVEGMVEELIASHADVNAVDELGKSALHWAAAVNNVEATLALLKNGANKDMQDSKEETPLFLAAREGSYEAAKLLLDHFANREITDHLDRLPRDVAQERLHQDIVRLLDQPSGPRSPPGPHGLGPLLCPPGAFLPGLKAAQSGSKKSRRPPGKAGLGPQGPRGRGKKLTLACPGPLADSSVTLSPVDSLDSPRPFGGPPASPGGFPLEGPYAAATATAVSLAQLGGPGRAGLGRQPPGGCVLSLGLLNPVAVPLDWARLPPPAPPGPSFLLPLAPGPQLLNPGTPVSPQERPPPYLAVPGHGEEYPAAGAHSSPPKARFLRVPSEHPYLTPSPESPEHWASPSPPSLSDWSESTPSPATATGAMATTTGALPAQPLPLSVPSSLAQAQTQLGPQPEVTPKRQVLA

[20] = probe aEGFR binding to arrayed compounds – biochemical, biotinylated probe, 635/667 nm fluorescence, primary screen (AID 1097); conditions: small-molecule microarray, higher = more signal;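 further: probe is a biotinylated anti-EGFR antibody binding compounds printed on slides; score combines fluorescence near 667 nm and signal to noise of each spot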

Compound | composite z-score [1] | composite z-score [2] | composite z-score [3] | composite z-score [4] | composite z-score [5] | composite z-score [6] | composite z-score [7] | z-score [8] | composite z-score [9] | composite z-score [10] | composite z-score [11] | z-score [12] | z-score [13] | z-score [14] | composite z-score [15] | z-score [16] | composite z-score [17] | composite z-score [18] | composite z-score [19] | composite z-score [20]
NCCCCCNC(=O)[C@@H]1C[C@@H]2C(=O)N[C@@H](Cc3ccccc3)C(=O)N2[C@@H]1c1cccc(OCCO)c1 | 0.185 | 0.291 | -0.107 | 0.106 | 0.514 | 1.32 | 1.08 | 1.39 (inactive) | -0.122 | -0.0645 | 0.715 | 0.653 (inactive) | -0.175 (inactive) | 0.68 (inactive) | 1.8 | -0.47 (inactive) | -0.0075 | 0.363 | -0.448 | -0.218
O=C1c2ccccc2[C@](Cc2ccccc2I)(C(=O)NC2CC2)[C@H](c2ccc(CO)cc2)N1C1CCCCC1 | -0.0129 | 0.677 | -0.0989 | 0.418 | 1.48 | 1.62 | 1.41 | -4.4 (inactive) | 1.37 | -0.926 | 1.56 | 1.13 (inactive) | 0.525 (inactive) | 2.36 (inactive) | 2.38 | 0.257 (inactive) | -0.224 | 0.62 | 1.05 | -0.36
COc1ccc(CCNC(=O)[C@@H]2c3ccccc3C(=O)N(C3Cc4ccccc4C3)[C@H]2c2ccc(CO)cc2)cc1 | 0.287 | -0.249 | 0.0628 | 0.219 | -0.395 | 1.49 | 1.05 | -1.06 (inactive) | -0.183 | 0.113 | 1.34 | 0.629 (inactive) | 0.0128 (inactive) | 0.332 (inactive) | 1.75 | -0.141 (inactive) | 0.0349 | -0.155 | -0.145 | -0.0624
C[C@@H]1ON(c2cccc(C(=O)OC(C)(C)C)c2)[C@H](c2ccc(Br)cc2)[C@H]1C(=O)N1C(=O)OC[C@H]1Cc1ccccc1 | -0.532 | 0.351 | -0.031 | 0.511 | 1.37 | 0.457 | 0.958 | -0.295 (inactive) | 0.625 | 0.245 | 1.54 | 0.912 (inactive) | 1.38 (inactive) | 0.528 (inactive) | 1.5 | -0.448 (inactive) | -0.0408 | 0.57 | 1.12 | -0.0039
COC(=O)[C@@]1(Cc2ccc(F)cc2)[C@H]2c3cc(C(=O)N(C)C)n(Cc4ccc(S(C)(=O)=O)cc4)c3C[C@H]2CN1C(=O)c1ccccc1 | 0.244 | 0.657 | 0.209 | 0.629 | 1.41 | 1.79 | 1.19 | 0.0659 (inactive) | 0.198 | 0.0274 | -0.213 | 0.304 (inactive) | 1.21 (inactive) | 0.147 (inactive) | 2.23 | 0.321 (inactive) | 0.124 | -0.139 | 0.49 | -0.0045
